Test results as given in PubChem BioAssay (Tox21).
Inconclusive results are not listed. Entries that show only a call come without a potency. Some structures have more than one record in an assay (separate samples or runs), and their calls can disagree. The source made the active and inactive calls. Unless noted, calls come from the whole dose curve; as a rule, active = well fitted curve in the direction sought with a large enough effect in the repeat runs; inconclusive = weak or mixed curves; inactive = no such curve, though single readings can be large; an effect the other way counts as inactive or inconclusive.

Experiments:
[1] = target: Aryl hydrocarbon receptor (Homo sapiens) (UniProt P35869); assay: qHTS assay to identify small molecule that activate the aryl hydrocarbon receptor (AhR) signaling pathway (AID 743085); note: nearly all actives have a fitted effect of over 15% in size; note: potency is the fitted concentration of half-maximal effect;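 for activation: HG2L7.5c1 human HepG2 liver cells with stably integrated DRE-driven firefly reporter; series mostly up to about 70 µM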
Procedure, shortened: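 AhR agonist activity is inferred from enhanced light output of a DRE-controlled firefly luciferase reporter in HepG2 cells, measured with ONE-Glo following 24 h treatment at 37C.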

[2] = qHTS assay to identify small molecule that activate the aryl hydrocarbon receptor (AhR) signaling pathway - cell viability counter screen (AID 743086);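 note: HepG2 liver cells carrying the AhR DRE luciferase reporter; series mostly up to about 70 µM; nearly all actives have a fitted effect of over 45% in size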
Procedure, shortened: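 HepG2-AhR-luc (HG2L7.5c1) cells, 4000/well, treated 24 h at 37 C with compound; viability measured as CellTiter-Fluor fluorescence after 30 min in the same wells as the luciferase read.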

[3] = target: Peroxisome proliferator-activated receptor gamma (Homo sapiens) (UniProt P37231); assay: qHTS assay to identify small molecule agonists of the peroxisome proliferator-activated receptor gamma (PPARg) signaling pathway (AID 743094; active = well fitted activation curve with a large enough effect in the signal ratio in the repeat runs, not every such curve was filed as active; the % refers to the signal ratio)
Procedure, shortened: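 Agonism was assessed in a beta-lactamase reporter system, HEK293H cells with a stably integrated UAS-bla construct under PPARg control; the 17 h treatment at 37C preceded a 1 h room-temperature FRET substrate read.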

[4] = target: Peroxisome proliferator-activated receptor gamma (Homo sapiens) (UniProt P37231); assay: qHTS assay to identify small molecule antagonists of the peroxisome proliferator-activated receptor gamma (PPARg) signaling pathway (AID 743191; calls by dose curve; note: series mostly up to about 63 µM; nearly all actives have a fitted effect of over 30% in size)
Procedure, shortened: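 GeneBLAzer PPARg UAS-bla HEK293H cells, 5 h post-plating, exposed to compounds 17 h at 37C. LiveBLAzer B/G FRET substrate added for 1 h at room temperature; beta-lactamase reporter read by fluorescence intensity.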

[5] = qHTS assay to identify small molecule antagonists of the peroxisome proliferator-activated receptor gamma (PPARg) signaling pathway - cell viability counter screen (AID 743194); note: nearly all actives have a fitted effect of over 55% in size
Procedure, shortened: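 Cytotoxicity counter screen in PPARg-bla HEK293H cells, same wells as reporter assay. Compounds plus 50 nM rosiglitazone (final) for 17 h at 37 C, then viability read by CellTiter-Glo luminescence.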

[6] = qHTS assay for small molecule agonists of the antioxidant response element (ARE) signaling pathway - cell viability counter screen (AID 743203; calls by dose curve; note: nearly all actives have a fitted effect of over 55% in size)
Procedure, shortened: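 ATP content via CellTiter-Glo luminescence served as the viability measure. Cells: ARE-bla HepG2, 2,000 per well. Exposure: 16 hrs, 37C/5% CO2.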

[7] = qHTS assay for small molecule activators of the heat shock response signaling pathway - cell viability counter screen (AID 743209); note: nearly all actives have a fitted effect of over 50% in size
Procedure, shortened: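 Compounds dissolved in DMSO were added to overnight-plated HSE-bla HeLa cells and left 5 h at 37 C. Cell viability was quantified by luminescence using CellTiter-Glo.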

[8] = target: Peroxisome proliferator-activated receptor delta (Homo sapiens) (UniProt Q03181); assay: qHTS assay to identify small molecule agonists of the peroxisome proliferator-activated receptor delta (PPARd) signaling pathway (AID 743212; calls by dose curve)
Procedure, shortened: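 Read-out: beta-lactamase FRET fluorescence after 2 h room-temperature incubation with LiveBLAzer B/G substrate. Cells were HEK293H carrying a UAS-bla reporter for PPARd, treated at 37 C with DMSO-dissolved compounds.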

[9] = target: Bile acid receptor (Homo sapiens) (UniProt Q96RI1); assay: qHTS assay to identify small molecule antagonists of the farnesoid-X-receptor (FXR) signaling pathway (AID 743217; active = well fitted inhibition curve with a large enough effect in the signal ratio in the repeat runs, not every such curve was filed as active; the % refers to the signal ratio)
Procedure, shortened: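 Test compounds are pin-transferred onto FXR-bla HEK 293T cells, then chenodeoxycholic acid is added at 50 uM final. After 16 h at 37 °C, LiveBLAzer B/G substrate is applied for 2 h at room temperature and fluorescence read.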

[10] = qHTS assay to identify small molecule agonists of the farnesoid-X-receptor (FXR) signaling pathway - cell viability counter screen (AID 743218); note: nearly all actives have a fitted effect of over 45% in size
Procedure, shortened: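 Quantitative HTS counter screen measuring ATP-based viability via CellTiter-Glo luminescence in HEK 293T cells carrying a UAS-driven beta-lactamase reporter, after 16 h compound exposure at 37 C.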

[11] = target: Bile acid receptor (Homo sapiens) (UniProt Q96RI1); assay: qHTS assay to identify small molecule agonists of the farnesoid-X-receptor (FXR) signaling pathway (AID 743220; active = well fitted activation curve with a large enough effect in the signal ratio in the repeat runs, not every such curve was filed as active; the % refers to the signal ratio)
Procedure, shortened: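 FXR-UAS-bla HEK 293T cells carrying a UAS-driven beta-lactamase reporter were plated for 5 h at 37C/5% CO2, then exposed to DMSO-dissolved Tox21 10K compounds for 16 h at 37C. A LiveBLAzer B/G FRET substrate was loaded for 2 h at room temperature before fluorescence reading.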

[12] = qHTS assay to identify small molecule antagonists of the farnesoid-X-receptor (FXR) signaling pathway - cell viability counter screen (AID 743221; active = well fitted cell-killing curve with a large enough effect in the repeat runs, not every such curve was filed as active; note: nearly all actives have a fitted effect of over 50% in size)
Procedure, shortened: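 After a 5 h settling period, FXR-bla HEK 293T cells receive compound and chenodeoxycholic acid (50 uM final) and incubate 16 h at 37 C; CellTiter-Glo luminescence, read after 30 min at room temperature, reports cell viability.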

[13] = qHTS assay for small molecule agonists of the antioxidant response element (ARE) signaling pathway (AID 743202; active = well fitted activation curve with a large enough effect in the signal ratio in the repeat runs, not every such curve was filed as active; the % refers to the signal ratio; note: potency is the fitted concentration of half-maximal effect)
Procedure, shortened: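 HepG2 ARE-bla reporter line, 2,000 cells/well; 5 h preincubation 37 C/5% CO2; compound (DMSO) 16 h 37 C; B/G FRET substrate 2 h RT; fluorescence intensity.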

[14] = target: Vitamin D3 receptor (Homo sapiens) (UniProt P11473); assay: qHTS assay to identify small molecule agonists of the vitamin D receptor (VDR) signaling pathway (AID 743222; calls by dose curve)
Procedure, shortened: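 Tox21 cell reporter format: VDR-bla line, 16 h compound exposure in 5% CO2 at 37C, then fluorescence intensity after 2 h with LiveBLAzer B/G FRET substrate.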

[15] = qHTS assay to identify small molecule agonists of the vitamin D receptor (VDR) signaling pathway - cell viability counter screen (AID 743224); note: series mostly up to about 63 µM; nearly all actives have a fitted effect of over 50% in size
Procedure, shortened: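 CellTiter-Glo viability readout on VDR-bla cells, measured after 16 h of compound treatment at 37C in the same wells.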

[16] = qHTS assay for small molecule activators of the heat shock response signaling pathway (AID 743210; active = well fitted activation curve with a large enough effect in the signal ratio in the repeat runs, with a control signal flat, not every such curve was filed as active; the % refers to the signal ratio;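 note: HeLa cells with beta-lactamase reporter driven by heat shock elements; series mostly up to about 63 µM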)
Procedure, shortened: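 Beta-lactamase reporter read-out: FRET substrate fluorescence after 2.5 h at RT, following 5 h compound treatment at 37 C of HeLa cells carrying HSE-driven bla reporter; quantitative HTS format.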

[17] = qHTS assay to identify small molecule antagonists of the peroxisome proliferator-activated receptor delta (PPARd) signaling pathway - cell viability counter screen (AID 743213); note: nearly all actives have a fitted effect of over 50% in size
Procedure, shortened: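 PPARd-bla HEK293H cells (3000/well) got compound plus 300 nM L165041 agonist for 17 h at 37 C. Viability in the same wells came from CellTiter-Glo luminescence after 30 min at room temperature.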

[18] = target: Peroxisome proliferator-activated receptor delta (Homo sapiens) (UniProt Q03181); assay: qHTS assay to identify small molecule antagonists of the peroxisome proliferator-activated receptor delta (PPARd) signaling pathway (AID 743215; active = well fitted inhibition curve with a large enough effect in the signal ratio in the repeat runs, not every such curve was filed as active; the % refers to the signal ratio;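 note: cells stimulated with agonist L165041 at 300 nM final during compound exposure; series mostly up to about 62 µM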)
Procedure, shortened: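 Here, a reporter line (HEK293H, beta-lactamase under a UAS) measures PPARd signaling. Compounds are tested against agonist L165041 at 300 nM final concentration over 17 h at 37 C, with fluorescence read after substrate.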

[19] = qHTS assay to identify small molecule agonists of the peroxisome proliferator-activated receptor delta (PPARd) signaling pathway - cell viability counter screen (AID 743211); note: nearly all actives have a fitted effect of over 55% in size
Procedure, shortened: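 qHTS cell viability: PPARd-bla HEK293H; 17 h cpd, 37C; CellTiter-Glo, luminescence at 30 min RT.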

[20] = target: Vitamin D3 receptor (Homo sapiens) (UniProt P11473); assay: qHTS assay to identify small molecule antagonists of the vitamin D receptor (VDR) signaling pathway (AID 743223; active = well fitted inhibition curve with a large enough effect in the signal ratio in the repeat runs, not every such curve was filed as active; the % refers to the signal ratio)
Procedure, shortened: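 Reporter line VDR-bla; stimulus 1alpha,25-(OH)2 vitamin D3, 3 nM final; compound co-addition, 16 h 37C/5% CO2; LiveBLAzer B/G substrate 2 h RT; fluorescence intensity.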

Peroxisome proliferator-activated receptor delta (Homo sapiens), sequence (Q03181 whole entry, looked up): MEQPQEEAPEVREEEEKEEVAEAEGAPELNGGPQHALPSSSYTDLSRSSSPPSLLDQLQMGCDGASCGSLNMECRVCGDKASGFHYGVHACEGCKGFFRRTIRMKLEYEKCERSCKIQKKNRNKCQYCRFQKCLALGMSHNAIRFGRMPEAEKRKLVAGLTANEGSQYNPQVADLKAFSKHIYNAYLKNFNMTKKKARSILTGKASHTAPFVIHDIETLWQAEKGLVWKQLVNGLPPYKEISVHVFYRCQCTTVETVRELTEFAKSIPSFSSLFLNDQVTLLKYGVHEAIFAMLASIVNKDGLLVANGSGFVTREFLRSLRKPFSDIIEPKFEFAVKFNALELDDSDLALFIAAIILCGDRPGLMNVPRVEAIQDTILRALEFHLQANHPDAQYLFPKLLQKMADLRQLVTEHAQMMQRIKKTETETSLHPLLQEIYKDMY
Aryl hydrocarbon receptor (Homo sapiens), sequence (P35869 whole entry, looked up): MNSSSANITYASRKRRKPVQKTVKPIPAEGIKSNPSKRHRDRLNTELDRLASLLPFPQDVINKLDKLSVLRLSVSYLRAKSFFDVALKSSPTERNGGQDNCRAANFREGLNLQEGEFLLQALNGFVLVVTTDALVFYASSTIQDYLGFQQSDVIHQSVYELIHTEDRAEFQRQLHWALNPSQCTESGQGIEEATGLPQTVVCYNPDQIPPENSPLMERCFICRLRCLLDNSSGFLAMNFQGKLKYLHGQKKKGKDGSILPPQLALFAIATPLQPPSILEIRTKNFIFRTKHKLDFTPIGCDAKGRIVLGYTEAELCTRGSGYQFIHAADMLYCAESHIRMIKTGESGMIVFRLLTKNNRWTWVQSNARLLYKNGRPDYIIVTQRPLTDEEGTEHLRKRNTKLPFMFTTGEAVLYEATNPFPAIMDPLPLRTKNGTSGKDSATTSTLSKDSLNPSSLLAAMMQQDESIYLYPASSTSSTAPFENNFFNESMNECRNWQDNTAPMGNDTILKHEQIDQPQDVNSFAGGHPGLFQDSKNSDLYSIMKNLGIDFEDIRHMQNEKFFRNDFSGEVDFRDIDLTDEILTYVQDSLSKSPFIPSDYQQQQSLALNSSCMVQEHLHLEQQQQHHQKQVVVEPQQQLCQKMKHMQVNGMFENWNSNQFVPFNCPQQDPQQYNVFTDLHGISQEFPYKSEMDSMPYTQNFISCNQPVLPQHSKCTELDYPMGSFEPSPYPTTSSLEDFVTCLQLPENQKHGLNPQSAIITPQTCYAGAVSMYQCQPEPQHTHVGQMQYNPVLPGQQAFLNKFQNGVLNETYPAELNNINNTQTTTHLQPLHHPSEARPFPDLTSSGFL
Vitamin D3 receptor (Homo sapiens), sequence (P11473 whole entry, looked up): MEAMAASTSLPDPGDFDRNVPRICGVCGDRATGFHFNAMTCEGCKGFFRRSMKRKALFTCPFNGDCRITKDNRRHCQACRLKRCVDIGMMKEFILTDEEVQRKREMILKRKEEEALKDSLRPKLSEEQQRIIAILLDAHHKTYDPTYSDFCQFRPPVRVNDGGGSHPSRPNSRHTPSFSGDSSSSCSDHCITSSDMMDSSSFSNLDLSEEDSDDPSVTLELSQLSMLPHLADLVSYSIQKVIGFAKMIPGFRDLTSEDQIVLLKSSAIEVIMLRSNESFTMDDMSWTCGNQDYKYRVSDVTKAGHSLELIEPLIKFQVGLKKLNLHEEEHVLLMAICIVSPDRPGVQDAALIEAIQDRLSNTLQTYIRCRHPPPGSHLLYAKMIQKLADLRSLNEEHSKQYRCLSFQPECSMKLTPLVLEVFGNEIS
Peroxisome proliferator-activated receptor gamma (Homo sapiens), sequence (P37231 whole entry, looked up): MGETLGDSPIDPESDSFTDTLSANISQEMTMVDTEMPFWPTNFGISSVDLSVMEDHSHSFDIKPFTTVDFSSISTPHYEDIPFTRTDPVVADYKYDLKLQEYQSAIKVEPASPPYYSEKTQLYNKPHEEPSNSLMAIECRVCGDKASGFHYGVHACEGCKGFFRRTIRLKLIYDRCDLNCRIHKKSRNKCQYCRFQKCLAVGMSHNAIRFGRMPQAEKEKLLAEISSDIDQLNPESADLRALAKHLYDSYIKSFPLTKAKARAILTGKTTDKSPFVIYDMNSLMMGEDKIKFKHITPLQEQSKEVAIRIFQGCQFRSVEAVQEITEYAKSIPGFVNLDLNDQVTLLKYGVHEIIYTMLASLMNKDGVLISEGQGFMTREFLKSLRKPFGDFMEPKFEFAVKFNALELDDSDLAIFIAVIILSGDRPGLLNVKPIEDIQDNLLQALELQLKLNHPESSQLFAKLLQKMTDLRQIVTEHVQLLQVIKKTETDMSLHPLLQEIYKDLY
Bile acid receptor (Homo sapiens), sequence (Q96RI1 whole entry, looked up): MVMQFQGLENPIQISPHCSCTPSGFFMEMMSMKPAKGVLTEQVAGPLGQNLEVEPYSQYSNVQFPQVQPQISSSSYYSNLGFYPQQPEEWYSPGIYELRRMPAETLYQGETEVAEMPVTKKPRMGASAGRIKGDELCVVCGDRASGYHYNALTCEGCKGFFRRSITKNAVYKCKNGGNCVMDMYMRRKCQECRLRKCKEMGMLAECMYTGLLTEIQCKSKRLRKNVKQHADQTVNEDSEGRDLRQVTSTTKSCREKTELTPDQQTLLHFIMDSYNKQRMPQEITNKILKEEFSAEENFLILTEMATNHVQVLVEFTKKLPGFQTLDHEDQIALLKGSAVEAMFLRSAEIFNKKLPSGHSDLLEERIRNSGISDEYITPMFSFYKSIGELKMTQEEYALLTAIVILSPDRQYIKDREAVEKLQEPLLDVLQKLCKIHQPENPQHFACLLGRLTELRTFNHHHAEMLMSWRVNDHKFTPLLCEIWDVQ

| Structure (SMILES) | Potency [1] | Potency [2] | Potency [3] | Potency [4] | Potency [5] | Potency [6] | Potency [7] | Potency [8] | Potency [9] | Potency [10] | Potency [11] | Potency [12] | Potency [13] | Potency [14] | Potency [15] | Potency [16] | Potency [17] | Potency [18] | Potency [19] | outcome [20] |
| --- | --- | --- | --- | --- | --- | --- | --- | --- | --- | --- | --- | --- | --- | --- | --- | --- | --- | --- | --- | --- |
| CCC(Cl)CCC(Cl)C(Cl)CC(Cl)C(Cl)C(Cl)CCl (stereo not drawn) | inactive | inactive | inactive | inactive | inactive | inactive | inactive | inactive | inactive | inactive | inactive | inactive | – | – | – | – | – | – | – | – |
| CCOC(=O)C1=C[C@]2(CC)CCCN3CCc4c(n1c1ccccc41)[C@@H]32 | 11.9 µM (active) and inactive | inactive | inactive | inactive | – | inactive | inactive | – | – | – | – | – | inactive | inactive | inactive | – | – | – | – | – |
| CC1CCC(=O)C1=O (stereo not drawn) | inactive | inactive | inactive | inactive | – | inactive | inactive | inactive | inactive | inactive | inactive | inactive | inactive | inactive | – | inactive | inactive | inactive | – | – |
| COc1cc(Cl)c(OC)cc1N | 30.6 µM (active) | inactive | inactive | inactive | inactive | inactive | inactive | inactive | inactive | inactive | inactive | inactive | – | inactive | inactive | inactive | inactive | inactive | inactive | inactive |
| S=C([S-])NCCNC(=S)[S-].[Mn+2] | inactive | inactive | inactive | inactive | – | inactive | inactive | – | – | – | – | inactive | 6.86 µM (active) | inactive | inactive | – | inactive | – | – | – |
| CCOc1ccc(N)c([N+](=O)[O-])c1 | inactive | inactive | inactive | inactive | inactive | inactive | inactive | inactive | – | inactive | – | inactive | – | inactive | inactive | – | inactive | inactive | inactive | – |
| O=C1c2ccccc2S(=O)(=O)N1CCCCN1CCN(c2ncccn2)CC1 | inactive | inactive | inactive | inactive | – | inactive | inactive | – | – | inactive | – | inactive | inactive | – | inactive | inactive | inactive | – | inactive | – |
| C=C1[C@H]2CC[C@@H]3[C@H]2C(C)(C)CCC[C@]13C | inactive | inactive | inactive | – | inactive | inactive | inactive | inactive | inactive | inactive | inactive | inactive | inactive | – | inactive | inactive | inactive | inactive | inactive | – |
| CC(C)(C)Cl | inactive | inactive | inactive | inactive | – | inactive | inactive | – | inactive | inactive | inactive | inactive | inactive | inactive | inactive | inactive | – | – | inactive | inactive |
